Compounds with a hit are over-represented: about 6.2% of the library has one in this group of screens.
HCMV antiviral: blocks human cytomegalovirus replication; HFF cells, HCMV-luciferase reporter, 72 h; hits give low values; activity change, negative = inhibition, % at 57.5 µM; 410,000 tested, 4.5% active; in the data active = activity change below about -60%; inconclusive = no clear call, values can overlap the other calls; inactive = above about -39%
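Two compound doses tested in HFFs infected with HCMV-luciferase, MOI 1 PFU/cell, 72 h at 37C. Lysate luminescence read with OneGlo; data normalized against buffer-only and 10uM Salinomycin inhibitor controls.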
LASV entry inh: inhibitors of Lassa virus binding or cell entry. Lassa virus pseudotype entry inhibition, cell reporter. 300,000 tested, 1.2% active. AID 540256. Potency, µM (doses to about 37.9 µM), usual class: inhibitors; calls by dose curve; tested in HEK293 cells; also: nearly all actives have a fitted effect of over 50% in size
FMDV inh: antivirals against foot and mouth disease virus; Potency, µM (doses to about 57.9 µM), hits mostly inhibitors; AID 1159524; 410,000 tested, 1.2% active; FMDV antiviral cell-based qHTS; calls by dose curve; tested in HEK293T cells; also: read-out not given here; nearly all actives have a fitted effect of over 45% in size
Marburg entry inh: Marburg virus entry inhibition | Potency, µM (doses to about 37.8 µM), actives largely listed as inhibitors | 300,000 tested, 1.8% active | Marburg virus pseudotyped entry inhibition, cell reporter; calls by dose curve; tested in HEK293 cells
A number is an active result; n = inactive; u = inconclusive; x = no result given; + = active, no number.

SMILES	HCMV antiviral	LASV entry inh	FMDV inh	Marburg entry inh
C=CCn1c(SCC(=O)Nc2ccc(C(=O)O)cc2)nc2sc(C)c(C)c2c1=O	n	x	n	x
CCn1c(SCC(=O)NCc2ccco2)nc2ccccc2c1=O	n	x	n	x
COc1ccc(NC(=O)c2cc([N+](=O)[O-])ccc2N2CCNCC2)cc1	n	n	n	n
Fc1cc(Br)ccc1Nc1nc2ccccc2n2nnnc12	-72.9	x	n	x
CC(C)(C)n1nnnc1C(c1ccc(C(F)(F)F)cc1)N(Cc1ccccc1)Cc1ccco1 (stereo not drawn)	-82	u	u	u
CCOc1ccc(OCC)c(NC(=O)CSc2nc3c(c(=O)n(C)c(=O)n3C)n2C(C)C)c1	-63	u	x	u
COc1ccc(/C(O)=C2/C(=O)C(=O)N(CCN(C)C)C2c2ccc(OC)c(OC)c2)c(C)c1 (stereo not drawn)	-71	n	n	n
CCCCCOc1ccccc1CN1C(=O)C(=O)c2cc(C)ccc21	-93	n	n	n
O=C(c1cccn(Cc2ccc(Cl)c(Cl)c2)c1=O)N1CCOCC1	n	n	n	n
O=[N+]([O-])c1ccc(O)c(/C=N/Nc2ccc(Cl)nn2)c1	-101	u	n	0.13µM
COc1cc(C(=O)O/N=C2/C=C(C)C(=O)C=C2C)cc(OC)c1OC	n	n	n	n
CC(C)(C)OC(=O)NCCCCCc1cn([C@@H](CO)C(=O)NCCCCCCCCCCC(=O)N2CCN(C(=O)OC(C)(C)C)CC2)nn1	-95	x	7.1µM	x
CCSc1nnc(NC(=O)C(C)Sc2nc3ccccc3[nH]2)s1 (stereo not drawn)	-103	n	n	n
N/C(=N\OC(=O)c1ccc(Cl)cc1[N+](=O)[O-])c1ccccn1	n	u	n	u
COc1ccccc1NNC(=O)c1cc(C(C)(C)C)nn1Cc1ccccc1	n	u	n	u
Cc1ccc(C(=O)NCCn2c(C)cc3ccccc32)cc1C	-69	u	n	u
COc1ccc(-n2ncc(C(=O)NCCCN3CCCCC3)c2C2CCN(C(=O)OC(C)(C)C)CC2)cc1	+	n	n	x
CCOC(=O)CNC(=S)N(CCCN1CCCCC1)Cc1cccs1	n	n	n	u
COc1cc(/C=C/c2nc3ccccc3c(=O)n2-c2ccccc2O)ccc1O	-83	u	n	u
Fc1ccccc1OCCCCCN1CCCC1	n	n	n	u
OC(c1ccc(F)cc1)c1nc(-c2ccc(Cl)cc2)cs1 (stereo not drawn)	-66	x	n	x
Cc1cccc(-n2ncc3c2CCCC3NC(=O)Cc2c(C)noc2C)c1C (stereo not drawn)	u	x	n	x
O=C(CSCc1ccc(F)cc1)N1CCc2c([nH]c3ccccc23)C1c1ccc(F)cc1 (stereo not drawn)	n	u	n	x
Cc1ccc(S(=O)(=O)N2CCN(Cc3nnc(-c4c(-c5ccccc5)noc4C)o3)CC2)cc1	n	n	40µM	n
CC(=O)N1c2ccc(S(=O)(=O)N3CCC(C(=O)Nc4ccc(C)cn4)CC3)cc2CC1C (stereo not drawn)	-80	x	u	x
SMILES	HCMV antiviral	LASV entry inh	FMDV inh	Marburg entry inh
O=C(N/N=C/c1cc([N+](=O)[O-])ccc1O)C1CCCCC1	-66	u	n	u
O=c1oc(-c2ccccc2[N+](=O)[O-])nc2ccccc12	n	n	n	n
CC(O)(c1cccnc1)c1nc(/C=C/c2ccccc2)cs1 (stereo not drawn)	-83	x	u	x
O=[N+]([O-])c1ccc(-c2nc(Nc3ccc(O)cc3)c3ccccc3n2)cc1	n	x	n	x
CCCCCn1c(-c2ccco2)nc2nc3ccccc3nc21	n	n	n	11µM
CCCCN(CC)CCCNC(=O)c1ccc2c(c1)N(Cc1ccc(C)cc1)C(=O)c1ccccc1S2	-98.0	u	u	x
CCc1ccc(NC(=O)c2ccc3c(=O)n4c(nc3c2)CCCCC4)cc1	n	x	n	x
Cc1cc(Cl)ccc1NC(=S)Nc1ccccn1	n	n	n	n
CCCc1ccc(C(=O)O/N=C(\N)c2ccccn2)cc1	-70	1.4µM	14µM	11µM
Cc1cccc(NC(=O)/C(C#N)=C/c2cn(CC(=O)NCc3ccco3)c3ccccc23)c1C	-82.3	n	n	n
O=C1/C(=C/c2ccccn2)SC(=S)N1c1cccc(O)c1	u	x	n	x
Cc1ccc2c(c1)C(=O)C1(O)CCN(c3ccccc3)C1=N2 (stereo not drawn)	x	x	n	x
FC(F)(F)c1cccc(Sc2cc(C(F)(F)F)nc(-c3ccccn3)n2)c1	n	n	u	u
O=C(CN1CCC(c2nc3ccccc3s2)CC1)N1CCCCC1	-62	x	n	x
Cc1ccc(S(=O)(=O)N2CCOCC2)cc1NC(=O)COC(=O)CNC(=O)c1ccc(Cl)cc1Cl	-67.8	n	n	n
COc1cc(NC(=O)Cc2nn(C)c(=O)c3ccccc23)cc(OC)c1	-88	n	u	u
Cc1nc2cc(C(=O)OCC(=O)NC(C)C(C)C)ccc2n1-c1ccccc1 (stereo not drawn)	n	8.2µM	n	u
Cc1ccc(S(=O)(=O)N2CCN(C(=O)N(c3ccccc3)c3ccccc3)CC2)cc1	u	u	n	18µM
CCOc1ccccc1N1C(=O)NC(=O)/C(=C/c2ccc3c4c(cccc24)CC3)C1=O	n	n	40µM	n
CCCCc1ccc(-c2ccc(C)cc2O)nc1	n	10µM	n	u
CC(C)(C)n1nnnc1C(c1cccc(C#N)c1)N1CCC(Cc2ccccc2)CC1 (stereo not drawn)	n	u	n	u
Cc1onc(-c2ccccc2)c1CNS(=O)(=O)c1ccc(F)cc1F	n	x	n	x
COc1cc(C2c3cc4c(cc3CC3COC(=O)C32)OCO4)cc(OC)c1O (stereo not drawn)	-90.2	u	n	u
CCN(CCCC(=O)c1ccc(F)cc1)CCc1ccccc1	n	u	n	3.5µM
C=CCn1c(=O)[nH]c2cc(C(=O)N3CCN(c4ccc(C(C)=O)cc4)CC3)ccc2c1=O	n	u	14µM	n
SMILES	HCMV antiviral	LASV entry inh	FMDV inh	Marburg entry inh
O=C(Nc1ccccc1C(=O)N1CCOCC1)c1ccco1	n	n	n	u
COc1ccc(CCN(C)Cc2c(O)ccc3cc(Br)ccc23)cc1OC	-77	n	u	u
O=C(NCCCn1cccn1)c1cc(COc2ccc(F)cc2Cl)on1	n	x	n	x
N#Cc1ccc(NC(=S)NC(=O)CCc2ccc(S(=O)(=O)N3CCOCC3)cc2)cc1	n	x	u	x
NC(=S)N/N=C/c1ccccc1OC(=O)/C=C/c1ccccc1	-110.1	x	n	x
Cn1c(=O)c2c(nc(N3CCOCC3)n2Cc2ccccc2Cl)n(C)c1=O	n	n	n	n
CCOC(=O)c1[nH]c(C)c(C(=O)N2CCN(C(=O)c3ccco3)CC2)c1C	n	n	n	n
O=C1CN(C(=O)Nc2ccccc2Cl)C(c2ccccc2)c2c(sc3c2CCCC3)N1 (stereo not drawn)	n	n	n	n
CC(C)(C)c1cc(C(=O)NC2CC2)n(Cc2ccc(F)cc2)n1	n	u	n	u
COc1ccc(CNC(=O)C(=O)c2cn(CC(=O)N3CCOCC3)c3ccccc23)cc1	n	x	n	x

Screening data deposited in PubChem by National Center for Advancing Translational Sciences (NCATS).
